Source: PubChem BioAssay (NCATS)
“And” between values parts separate entries of the source, which are not always exact repeats. Equal entries are not always repeated. Results filed as inconclusive are left out. The source made the active and inactive calls. Unless noted, calls follow the shape of the dose curve; as a rule, active = well fitted curve in the direction sought with a large enough effect; inconclusive = small, poorly fitted or top-dose-only effect, or another doubt; inactive = no such curve, though single readings can be large; an effect the other way counts as inactive or inconclusive.

How the values were obtained:
[1] = AP1 Signaling Pathway (AID 357; active = well fitted curve in either direction with a large enough effect, not every such curve was filed as active;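 also: ME-180 reporter cells stimulated with EGF at its EC50 level; % is scaled to controls: 0 for no effect and ±100 for the full control effect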); conditions: ME-180 AP-1-bla reporter, EGF-induced, beta-lactamase ratio, 5 h; at 7.69 µM (top of the series) unless noted
Outline: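 AP-1-bla ME-180 cells, Opti-MEM + 0.5% dialyzed FBS, plated overnight 37 °C. Cpd titration + EC50 EGF, 5 h 37 °C. CCF4 2.5 h RT; ex 405, em 460/530 ratio → %activity, AC50.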

[2] = target: Cytochrome P450 1A2 (Homo sapiens) (UniProt P05177); assay: p450-cyp1a2 (AID 410; calls by dose curve; also: potency is read from the fitted curve at half-maximal effect;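 as to activity change, negative = inhibition: -100% = full effect of reference inhibitor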)
Outline: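 O-Demethylation of luciferin 6' methyl ether by human CYP1A2 is monitored as luciferase luminescence. Substrate sits at Km (100uM); enzyme is 20nM. Values are scaled to 57 uM furafylline as maximal inhibition.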

[3] = NFAT Signaling Pathway (AID 444; active = well fitted curve in either direction with a large enough effect, not every such curve was filed as active;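 also: carbachol stimulus at about its EC50 of 1 µM final; % is scaled to controls: 0 for no effect and ±100 for the full control effect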); conditions: Jurkat NFAT-bla M1, carbachol, beta-lactamase ratio, 5 h; at 7.69 µM (top of the series) unless noted
Outline: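 Jurkat cells with NFAT-driven β-lactamase reporter and co-expressed M1 receptor, stimulated with carbachol (final 1 uM, ~EC50), compound titration, 5 h at 37 °C. CCF4 loaded 1 h at RT; 460/530 nm ratio gave %activity and AC50.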

[4] = Stat Signaling Pathway (AID 446; active = well fitted curve in either direction with a large enough effect, not every such curve was filed as active;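 also: ME-180 cervical cancer cells given 40 pM IL-6 alongside compound; SIE-controlled beta-lactamase reporter measured as 460/530 nm FRET emission ratio; % is scaled to controls: 0 for no effect and ±100 for the full control effect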); conditions: ME-180 (cervical carcinoma) SIE beta-lactamase reporter, IL-6 stimulated, 5 h; at 7.69 µM (top of the series) unless noted
Outline: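 Normalization used AC90 stimulation (300 pM IL-6) and AC90 inhibition (125 nM pan-JAK inhibitor at 40 pM IL-6). The underlying signal is SIE-driven beta-lactamase in ME-180 cells after 5 h IL-6 exposure with compound.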

[5] = target: Glucocorticoid receptor (Homo sapiens) (UniProt P04150); assay: GR-GFP Redistribution (AID 450;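 active = compounds whose dose series gives a full or clear partial fitted curve of increased nuclear translocation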; also: potency is read from the fitted curve at half-maximal effect); conditions: U2OS GR-GFP nuclear translocation, laser cytometry, 2 h
[6] = target: Glucocorticoid receptor (Homo sapiens) (UniProt P04150); assay: GR-EFC Redistribution (AID 451; calls by dose curve; also: potency is read from the fitted curve at half-maximal effect); conditions: CHO-K1 GR-EFC translocation, beta-gal luminescence, 2 h
Outline: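 CHO-K1 cells expressing nuclear EA and GR-ED fragments of b-gal; compounds titrated up to 46 uM final, 2 h at 37 C. GR nuclear translocation read as complemented b-gal luminescence after 1 h RT detection.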

[7] = target: Mitogen-activated protein kinase 10 (Mus musculus) (UniProt Q61831); assay: JNK3 AlphaScreen Assay (AID 530; active = well fitted curve in either direction with a large enough effect, not every such curve was filed as active;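 also: kinase came from lysate of stimulated human HepG2 cells; signal reports phosphorylation of biotinylated GST-cJun 1-79 at Ser73 with 10 µM ATP; % is scaled to controls: 0 for no effect and ±100 for the full control effect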)
Outline: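 Activity was read by AlphaScreen after JNK3-containing HepG2 lysate (cytokine pre-activated) phosphorylated biotinylated GST-cJun with 10 uM ATP at room temperature. Phospho-Ser73 cJun antibody with Protein-A acceptor beads provided detection.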

[8] = target: 3',5'-cyclic-AMP phosphodiesterase 4B (Homo sapiens) (UniProt Q07343); assay: qHTS Assay for Inhibitors of PDE-IV (AID 607; active = well fitted activation curve with a large enough effect in the main read-out, with a control signal flat, not every such curve was filed as active; also: % of control where 0% means no effect)
Outline: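 HEK293 ACTOne cells with CNG channel (1000/well), endogenous PDE4; membrane potential dye, compounds up to 22.9 uM final. Fluorescence Ex 535/Em 590; RO 20-1724 (100 uM final) as reference.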

[9] = qHTS Assay for Lipid Storage Modulators (AID 1519; calls by dose curve); conditions: Drosophila S3 cells, BODIPY lipid droplet/cell ratio, laser cytometry, cells loaded with oleic acid
Outline: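 Cells seeded at 5,000 per well were treated with compounds over a concentration series and loaded with oleic acid (400 uM, as added). Lipid droplet fluorescence (488 nm excitation, 500-530 nm channel) was read by laser-scanning cytometry and normalized to 20 uM Triacsin C.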

[10] = qHTS profiling for inhibitors of Plasmodium falciparum proliferation (AID 504749);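 also: 0% = DMSO vehicle and full inhibition = artemisinin control; nearly all actives have a fitted effect of over 60% in size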; conditions: P. falciparum in erythrocytes, SYBR Green DNA, 72 h
Outline: (§1)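 Each compound contacts P. falciparum-infected red blood cells for 72 h at 37 C; lysis buffer (Tris, EDTA, saponin, Triton X, SYBR Green I) is added and fluorescence measured next morning; values normalized to controls.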

AS120 = assay: as above; conditions: P. falciparum in erythrocytes, SYBR Green DNA, 72 h; series mostly up to 28.7 µM
Outline: as §1

CP203 = assay: as above; conditions: P. falciparum in erythrocytes, SYBR Green DNA, 72 h; series mostly up to 12.8 µM
Outline: as §1

CP291 = assay: as above; conditions: P. falciparum in erythrocytes, SYBR Green DNA, 72 h; series mostly up to 12.8 µM
Outline: as §1

DFO2036 = assay: as above; conditions: P. falciparum in erythrocytes, SYBR Green DNA, 72 h; series mostly up to 12.8 µM
Outline: as §1

[11] = target: Ubiquitin carboxyl-terminal hydrolase 1 (Homo sapiens) (UniProt O94782); assay: Inhibitors of USP1/UAF1: Pilot qHTS (AID 504865); also: nearly all actives have a fitted effect of over 35% in size; also: potency is read from the fitted curve at half-maximal effect
Outline: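 1nM USP1/UAF1 + cpd, 15 min RT; start w/ Ub-Rho 150nM final; kinetic FL 480/540 nm, 6 reads q60 s. Buffer 50mM HEPES pH 7.8, 0.5mM EDTA, 1mM TCEP, 0.01% Tween-20, 0.1 mg/ml BSA.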

[12] = target: Lysosomal acid glucosylceramidase (Homo sapiens) (UniProt P04062); assay: Glucocerebrosidase-p2 (AID 348; in the data active = potency below about 10 µM; also: potency is read from the fitted curve at half-maximal effect); conditions: purified GBA, blue fluorogenic substrate, 40 min
Outline: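 Normal human glucocerebrosidase (0.2 nM) with blue fluorogenic substrate (80 uM final) in citrate/phosphate pH 5.9 with 10mM sodium taurocholate, 0.01% tween-20; 40 min RT, NaOH/glycine stop; fluorescence Ex 365/Em 440; AC50 from a titration from 0.6 nM upwards.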

[13] = target: Dual specificity protein kinase CLK4 (Homo sapiens) (UniProt Q9HAZ1); assay: qHTS Assay for Inhibitors of CDC-like Kinase 4 (ADP-FP Assay) (AID 1795); also: nearly all actives have a fitted effect of over 60% in size; also: potency is read from the fitted curve at half-maximal effect
Outline: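 FP readout: Orange Transcreener ADP2 tracer (4 nM) plus ADP antibody, read after 30 min at room temperature. Kinase step: 6.25 nM Clk4, 100 uM RS peptide, 1 uM ATP, pH 7.5, 1 h.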

[14] = target: Cytochrome P450 3A4 (Homo sapiens) (UniProt P08684); assay: qHTS Assay for Activators of Cytochrome P450 3A4 (AID 885); also: nearly all actives have a fitted effect of over 65% in size
Outline: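 Human CYP3A4 dealkylates Luciferin-PPXE to luciferin, which luciferase detection converts to light. Substrate was at its KM (25uM), buffer 200mM KPO4, reaction 60 min at RT.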

[15] = target: Cytochrome P450 3A4 (Homo sapiens) (UniProt P08684); assay: qHTS Assay for Inhibitors and Substrates of Cytochrome P450 3A4 (AID 884); also: potency is read from the fitted curve at half-maximal effect; nearly all actives have a fitted effect of over 50% in size
Outline: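 Luminescent readout of luciferin produced by CYP3A4 (20 nM) dealkylation of Luciferin-PPXE, 25 uM (its KM). NADPH-driven reaction ran 60 min at RT after 10 min compound preincubation; data scaled to 57 uM ketoconazole as 100% inhibition.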

[16] = target: Dual specificity protein kinase CLK4 (Homo sapiens) (UniProt Q9HAZ1); assay: qHTS Assay for Inhibitors of CDC-like Kinase 4 (Kinase-Glo Assay) (AID 1770); also: % is scaled to controls: 0 for no effect and ±100 for the full control effect; nearly all actives have a fitted effect of over 65% in size
Outline: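 Readout: Kinase-Glo luminescence from ATP left after a 4.5 h room-temperature reaction of 25 nM Clk4 with 100 uM RS peptide and 1 uM ATP (final). Buffer: 25 mM Tris pH 7.5, 10 mM MgCl2.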

[17] = measured here: cell count channel max response
[18] = measured here: lipid channel max response

Sequence of Dual specificity protein kinase CLK4 (Homo sapiens) (Q9HAZ1 whole entry, looked up): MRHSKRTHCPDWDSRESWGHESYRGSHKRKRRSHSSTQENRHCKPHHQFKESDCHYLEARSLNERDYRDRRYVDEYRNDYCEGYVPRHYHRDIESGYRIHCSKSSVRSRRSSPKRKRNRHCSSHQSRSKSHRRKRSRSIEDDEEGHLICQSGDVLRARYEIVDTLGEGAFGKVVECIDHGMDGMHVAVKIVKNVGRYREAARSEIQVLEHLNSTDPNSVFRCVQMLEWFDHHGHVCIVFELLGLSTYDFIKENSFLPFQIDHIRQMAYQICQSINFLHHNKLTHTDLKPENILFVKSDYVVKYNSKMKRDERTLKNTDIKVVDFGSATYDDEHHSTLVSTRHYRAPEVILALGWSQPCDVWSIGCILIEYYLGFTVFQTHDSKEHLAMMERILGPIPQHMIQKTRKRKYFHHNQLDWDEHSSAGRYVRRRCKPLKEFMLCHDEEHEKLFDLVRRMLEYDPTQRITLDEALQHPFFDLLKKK
Sequence of Ubiquitin carboxyl-terminal hydrolase 1 (Homo sapiens) (O94782 whole entry, looked up): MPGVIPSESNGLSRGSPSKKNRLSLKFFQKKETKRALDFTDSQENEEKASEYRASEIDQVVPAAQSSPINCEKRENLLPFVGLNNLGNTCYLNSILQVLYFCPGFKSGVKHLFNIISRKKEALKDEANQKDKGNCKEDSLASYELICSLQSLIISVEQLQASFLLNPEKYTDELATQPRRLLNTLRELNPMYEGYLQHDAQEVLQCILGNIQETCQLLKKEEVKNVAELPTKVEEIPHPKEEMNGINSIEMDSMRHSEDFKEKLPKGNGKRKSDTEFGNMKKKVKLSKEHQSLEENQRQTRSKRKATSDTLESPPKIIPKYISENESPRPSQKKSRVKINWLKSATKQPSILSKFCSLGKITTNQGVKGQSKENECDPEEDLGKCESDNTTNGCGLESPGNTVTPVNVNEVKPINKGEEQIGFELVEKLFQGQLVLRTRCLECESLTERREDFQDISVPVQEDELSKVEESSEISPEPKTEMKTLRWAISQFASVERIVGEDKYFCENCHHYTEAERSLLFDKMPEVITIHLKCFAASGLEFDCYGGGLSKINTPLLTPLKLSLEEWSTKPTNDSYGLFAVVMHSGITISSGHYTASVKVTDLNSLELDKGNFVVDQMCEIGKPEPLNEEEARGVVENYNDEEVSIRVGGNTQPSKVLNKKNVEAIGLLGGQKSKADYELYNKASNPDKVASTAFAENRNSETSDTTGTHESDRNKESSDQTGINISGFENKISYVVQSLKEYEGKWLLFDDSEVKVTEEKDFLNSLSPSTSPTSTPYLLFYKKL
Sequence of Lysosomal acid glucosylceramidase (Homo sapiens) (P04062 whole entry, looked up): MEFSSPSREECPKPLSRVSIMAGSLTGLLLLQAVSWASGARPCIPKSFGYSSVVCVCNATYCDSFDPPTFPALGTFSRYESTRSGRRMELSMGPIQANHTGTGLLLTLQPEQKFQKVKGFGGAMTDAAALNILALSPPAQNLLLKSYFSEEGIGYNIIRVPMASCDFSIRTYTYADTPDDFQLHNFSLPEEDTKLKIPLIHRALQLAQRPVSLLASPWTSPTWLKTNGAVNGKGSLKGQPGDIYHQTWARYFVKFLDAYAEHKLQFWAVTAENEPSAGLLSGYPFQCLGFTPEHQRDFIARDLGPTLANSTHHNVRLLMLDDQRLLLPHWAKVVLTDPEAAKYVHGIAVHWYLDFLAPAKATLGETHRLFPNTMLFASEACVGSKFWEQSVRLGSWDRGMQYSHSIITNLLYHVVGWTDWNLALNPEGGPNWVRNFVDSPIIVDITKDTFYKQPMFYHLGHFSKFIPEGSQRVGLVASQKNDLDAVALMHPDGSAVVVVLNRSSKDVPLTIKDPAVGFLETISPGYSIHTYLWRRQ
Sequence of Cytochrome P450 3A4 (Homo sapiens) (P08684 whole entry, looked up): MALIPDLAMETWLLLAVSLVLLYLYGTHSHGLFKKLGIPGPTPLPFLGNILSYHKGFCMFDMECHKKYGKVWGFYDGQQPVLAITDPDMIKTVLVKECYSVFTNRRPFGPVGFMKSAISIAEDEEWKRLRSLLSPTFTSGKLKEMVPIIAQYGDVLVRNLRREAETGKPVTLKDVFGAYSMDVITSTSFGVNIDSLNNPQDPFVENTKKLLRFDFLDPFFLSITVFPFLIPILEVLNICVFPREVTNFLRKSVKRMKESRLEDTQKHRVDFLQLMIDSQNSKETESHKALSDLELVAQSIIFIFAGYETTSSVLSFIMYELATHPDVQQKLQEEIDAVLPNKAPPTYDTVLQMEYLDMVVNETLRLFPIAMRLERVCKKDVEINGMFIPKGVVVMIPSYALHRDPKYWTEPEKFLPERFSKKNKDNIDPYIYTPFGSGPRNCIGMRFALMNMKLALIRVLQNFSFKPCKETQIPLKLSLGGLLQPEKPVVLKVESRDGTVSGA
Sequence of Cytochrome P450 1A2 (Homo sapiens) (P05177 whole entry, looked up): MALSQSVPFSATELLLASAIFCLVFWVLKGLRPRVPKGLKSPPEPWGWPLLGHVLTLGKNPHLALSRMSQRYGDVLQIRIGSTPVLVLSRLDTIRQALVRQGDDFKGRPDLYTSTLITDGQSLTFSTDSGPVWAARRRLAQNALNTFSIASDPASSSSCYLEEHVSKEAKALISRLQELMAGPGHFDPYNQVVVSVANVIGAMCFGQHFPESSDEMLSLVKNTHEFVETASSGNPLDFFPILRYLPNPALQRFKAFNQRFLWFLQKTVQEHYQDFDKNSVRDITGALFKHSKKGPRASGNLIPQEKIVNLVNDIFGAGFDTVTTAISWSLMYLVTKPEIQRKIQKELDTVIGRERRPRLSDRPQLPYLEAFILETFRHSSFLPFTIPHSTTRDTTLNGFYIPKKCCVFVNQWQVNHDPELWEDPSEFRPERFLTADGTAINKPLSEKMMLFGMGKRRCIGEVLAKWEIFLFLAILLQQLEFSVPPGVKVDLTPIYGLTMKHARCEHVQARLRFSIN
Sequence of Glucocorticoid receptor (Homo sapiens) (P04150 whole entry, looked up, the tested form may be a part): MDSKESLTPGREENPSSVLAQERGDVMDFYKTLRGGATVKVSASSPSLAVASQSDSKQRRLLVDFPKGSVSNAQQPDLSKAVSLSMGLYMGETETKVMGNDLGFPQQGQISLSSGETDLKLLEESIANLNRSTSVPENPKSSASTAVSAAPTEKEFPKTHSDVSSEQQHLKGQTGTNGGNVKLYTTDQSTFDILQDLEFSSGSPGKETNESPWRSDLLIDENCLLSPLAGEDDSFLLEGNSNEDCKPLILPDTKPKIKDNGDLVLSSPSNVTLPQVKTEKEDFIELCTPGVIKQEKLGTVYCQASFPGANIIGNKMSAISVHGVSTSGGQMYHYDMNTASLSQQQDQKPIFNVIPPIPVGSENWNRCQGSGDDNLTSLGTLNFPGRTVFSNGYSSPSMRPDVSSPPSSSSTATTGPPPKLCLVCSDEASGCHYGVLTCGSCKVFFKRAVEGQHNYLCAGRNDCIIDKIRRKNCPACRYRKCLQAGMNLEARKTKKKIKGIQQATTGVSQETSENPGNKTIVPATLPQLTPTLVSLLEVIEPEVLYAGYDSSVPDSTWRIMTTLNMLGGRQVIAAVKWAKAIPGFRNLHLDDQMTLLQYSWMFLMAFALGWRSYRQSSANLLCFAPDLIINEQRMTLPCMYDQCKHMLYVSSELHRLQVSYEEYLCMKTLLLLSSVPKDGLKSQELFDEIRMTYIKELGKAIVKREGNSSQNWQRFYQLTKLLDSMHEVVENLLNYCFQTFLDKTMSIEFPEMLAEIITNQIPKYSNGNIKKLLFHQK
Sequence of 3',5'-cyclic-AMP phosphodiesterase 4B (Homo sapiens) (Q07343 whole entry, looked up): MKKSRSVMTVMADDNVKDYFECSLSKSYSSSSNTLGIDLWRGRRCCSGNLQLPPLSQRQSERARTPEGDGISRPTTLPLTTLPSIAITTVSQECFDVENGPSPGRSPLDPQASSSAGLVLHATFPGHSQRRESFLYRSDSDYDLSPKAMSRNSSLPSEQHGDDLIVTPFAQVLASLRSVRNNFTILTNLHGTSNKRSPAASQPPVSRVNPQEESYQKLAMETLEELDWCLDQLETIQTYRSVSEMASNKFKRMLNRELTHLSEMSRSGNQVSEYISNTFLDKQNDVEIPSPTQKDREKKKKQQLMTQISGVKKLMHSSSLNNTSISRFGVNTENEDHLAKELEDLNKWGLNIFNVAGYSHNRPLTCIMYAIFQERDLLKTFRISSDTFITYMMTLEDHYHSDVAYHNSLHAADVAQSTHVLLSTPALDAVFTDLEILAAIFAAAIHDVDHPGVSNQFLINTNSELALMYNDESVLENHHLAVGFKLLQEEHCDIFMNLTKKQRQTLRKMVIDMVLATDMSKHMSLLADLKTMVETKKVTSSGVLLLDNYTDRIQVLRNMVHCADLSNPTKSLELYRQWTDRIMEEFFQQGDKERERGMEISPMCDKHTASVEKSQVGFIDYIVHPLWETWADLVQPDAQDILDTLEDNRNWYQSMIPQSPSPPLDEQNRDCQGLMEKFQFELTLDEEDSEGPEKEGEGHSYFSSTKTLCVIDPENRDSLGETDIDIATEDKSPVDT

CCN[C@@H]1C[C@H](C)S(=O)(=O)c2sc(S(N)(=O)=O)cc21
-1.77%: max response [9, 17]
inactive: activity change, negative = inhibition [1] -11.2% [at 17.2 µM] | Potency [2] | activity change, negative = inhibition [3] -16.8% [at 17.2 µM] | activity, negative = inhibition [4] -13.1% [at 17.2 µM] | Potency [5] > 20.6 µM | Potency [6] > 20.6 µM | Potency [7] | Potency [8] | activity change, negative = inhibition ([9]; at 25.7 µM (top of the series)) -5.41% | activity, negative = inhibition ([10]; at 28.7 µM (top of the series), parasite line A) 7.35% | activity, negative = inhibition ([10]; at 28.7 µM (top of the series), parasite line B) 9.64% | Potency (AS120) | Potency (CP203) | Potency (CP291) | Potency (DFO2036)
-5.35%: max response [9, 18]

CC1CC2C3CCC4=CC(=O)C=C[C@@]4(C)[C@]3(F)C(O)C[C@]2(C)[C@]1(O)C(=O)CO (stereo partly specified)
20% and 4.4%: max response [9, 17]
23.5% and 9.45%: max response [9, 18]
inactive: activity change, negative = inhibition ([9]; at 57.5 µM (top of the series)) -0.857% and 2.9% | Potency [11]

CC(=O)N(CC(O)CN(C(C)=O)c1c(I)c(C(=O)NC[C@@H](O)CO)c(I)c(C(=O)NC[C@@H](O)CO)c1I)c1c(I)c(C(=O)NC[C@@H](O)CO)c(I)c(C(=O)NC[C@@H](O)CO)c1I
-18.3%: max response [9, 18]
inactive: Potency [2] | activity change, negative = inhibition [3] -2.76% [at 17.2 µM] | activity, negative = inhibition [4] 4.45% [at 17.2 µM] | Potency [5] > 20.6 µM | Potency [6] > 20.6 µM | Potency [7] | Potency [8] | activity change, negative = inhibition ([9]; at 25.7 µM (top of the series)) 0.967% | Potency [11] | activity, negative = inhibition ([10]; at 12.8 µM (top of the series), parasite line A) 5.56% | activity, negative = inhibition ([10]; at 12.8 µM (top of the series), parasite line B) 6.47% | Potency (AS120) | Potency (CP203) | Potency (CP291) | Potency (DFO2036)
-17.3%: max response [9, 17]

C1CCN2C[C@H]3C[C@H](CN4CCCCC34)C2C1 (stereo partly specified)
17.1% and 11%: max response [9, 17]
19.7% and 18.8%: max response [9, 18]
inactive: activity change, negative = inhibition ([9]; at 57.5 µM (top of the series)) 2.4% and 4.93% | Potency [11]

Cc1cnc(CNc2ncnc3ccc(-c4ccc(C(=O)N(C)C)cc4)cc23)cn1
inactive: Potency [12] > 11.4 µM | activity change, negative = inhibition [1] -13.6% | activity change, negative = inhibition [3] 9.3% | activity, negative = inhibition [4] -5.52% | Potency [5] > 46 µM | Potency [6] > 46 µM | Potency [7] | Potency [8] | Potency [13] | Potency [11]
active: Potency [2] 15.8 µM

COc1ccc(-c2nc3cnc(N(C)C)nc3n(C[C@H]3CCCO3)c2=O)cc1
inactive: Potency [12] > 11.4 µM | activity change, negative = inhibition [1] 1.23% | activity change, negative = inhibition [3] -3.89% | activity, negative = inhibition [4] 2.75% | Potency [5] > 9.22 µM | Potency [6] > 46 µM | Potency [14] | Potency [13] | Potency [11]
active: Potency [2] 3.16 µM

c1csc(CNc2nc(-c3ccoc3)nc3ccccc23)c1
active: Potency [2] 0.316 µM | Potency [15] 7.94 µM | Potency [13] 11.2 µM
inactive: Potency [12] > 11.4 µM | activity change, negative = inhibition [1] -9.82% | activity change, negative = inhibition [3] -8.44% | activity, negative = inhibition [4] -7.57% | Potency [6] > 46 µM | Potency [7] | Potency [14]

Nc1ncnc2c1ncn2C1OC(CO)C(O)C1O (stereo unspecified)
19.8% and 38.9%: max response [9, 17]
31.9% and 67.8%: max response [9, 18]
inactive: activity change, negative = inhibition ([9]; at 57.5 µM (top of the series)) 9.6% and 14.7%

O=c1c(O)c(-c2ccc(O)cc2)oc2ccccc12
-1%: max response [9, 18]
-12.3%: max response [9, 17]
active: Potency [15] 12.6 µM
inactive: Potency [14] | activity change, negative = inhibition ([9]; at 57.5 µM (top of the series)) 8.84%

COc1ccc(C(=O)N2CCC[C@@]3(CCN(C(=O)Nc4cccc(C#N)c4)C3)C2)cc1
inactive: Potency [12] > 11.4 µM | activity change, negative = inhibition [1] -11.5% | Potency [2] | activity change, negative = inhibition [3] 16.6% | activity, negative = inhibition [4] 1.52% | Potency [6] > 46 µM | Potency [7] | Potency [8] | Potency [14]
active: Potency [15] 7.94 µM

Cc1cccc(CNc2ccnc(-c3ccccc3Cl)n2)c1
active: Potency [2] 1.58 µM | Potency [15] 3.98 µM | Potency [11] 28.2 µM
inactive: activity change, negative = inhibition [1] -2.43% | activity change, negative = inhibition [3] -3.52% | activity, negative = inhibition [4] -10.7% | Potency [5] > 46 µM | Potency [6] > 46 µM | Potency [7] | Potency [14] | Potency [16] | Potency [13]

COCCn1c(=O)c(-c2cc(F)cc(F)c2)nc2cnc(OCc3ccccc3)nc21
inactive: Potency [12] > 11.4 µM | activity change, negative = inhibition [1] 8.07% | activity change, negative = inhibition [3] -6.33% | activity, negative = inhibition [4] -6.5% | Potency [5] > 9.22 µM | Potency [6] > 46 µM | Potency [7] | Potency [8]

COCCn1c(=O)c(-c2cccc(Cl)c2)nc2cncnc21
inactive: activity change, negative = inhibition [1] -9.58% | activity change, negative = inhibition [3] 12.1% | activity, negative = inhibition [4] -4.06% | Potency [6] > 46 µM | Potency [7] | Potency [8] | Potency [14] | Potency [16] | Potency [13] | Potency [11]
active: Potency [2] 0.631 µM

CC(=O)NCCNc1nc(-c2ccc3c(c2)OCO3)nc2ccccc12
inactive: Potency [12] > 11.4 µM | activity change, negative = inhibition [3] 5.61% | activity, negative = inhibition [4] 4.37% | Potency [5] > 46 µM | Potency [6] > 46 µM | Potency [7] | Potency [8] | Potency [14] | Potency [11]
active: Potency [2] 2.51 µM | Potency [15] 3.98 µM

COc1ccc(-n2c(=O)c(-c3cccc(F)c3)nc3cncnc32)cc1
active: Potency [2] 3.98 µM
inactive: Potency [12] > 11.4 µM | activity change, negative = inhibition [1] -4.56% | activity change, negative = inhibition [3] 7.82% | activity, negative = inhibition [4] -17.1% | Potency [5] > 9.22 µM | Potency [6] > 46 µM | Potency [7] | Potency [8] | Potency [14] | Potency [16] | Potency [13] | Potency [11]
